# The list shows a part of the results. Activity calls are given as the source filed them.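 Rule for the calls, unless noted: active = at 20 µM dose, 40% or more inhibition averaged across four replicates; inactive = the rest.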
# Experiments:
# [1] = Peg3 promoter reporter inhibitors, retest, confirmation, cell-based, HeLa, luciferase reporter, single concentration (AID 602417); conditions: HeLa PEG-Prom luciferase reporter, luminescence, overnight; at 20 µM; stronger effect = higher value
# PEG-3 [2] = biological target: PEG-3 (UniProt Q6IN02); assay: Peg3 promoter luciferase inhibitors, potency, dose response, cell-based, HeLa, CREF/GAPDH counter-screen panel (AID 624167); conditions: CREF/GAPDH counter-screens; HeLa PEG-Prom luciferase reporter, overnight, run 1, dose range 1, at 100 µM (top of the series) unless noted
# Sequence of PEG-3 (Q6IN02 whole entry, looked up): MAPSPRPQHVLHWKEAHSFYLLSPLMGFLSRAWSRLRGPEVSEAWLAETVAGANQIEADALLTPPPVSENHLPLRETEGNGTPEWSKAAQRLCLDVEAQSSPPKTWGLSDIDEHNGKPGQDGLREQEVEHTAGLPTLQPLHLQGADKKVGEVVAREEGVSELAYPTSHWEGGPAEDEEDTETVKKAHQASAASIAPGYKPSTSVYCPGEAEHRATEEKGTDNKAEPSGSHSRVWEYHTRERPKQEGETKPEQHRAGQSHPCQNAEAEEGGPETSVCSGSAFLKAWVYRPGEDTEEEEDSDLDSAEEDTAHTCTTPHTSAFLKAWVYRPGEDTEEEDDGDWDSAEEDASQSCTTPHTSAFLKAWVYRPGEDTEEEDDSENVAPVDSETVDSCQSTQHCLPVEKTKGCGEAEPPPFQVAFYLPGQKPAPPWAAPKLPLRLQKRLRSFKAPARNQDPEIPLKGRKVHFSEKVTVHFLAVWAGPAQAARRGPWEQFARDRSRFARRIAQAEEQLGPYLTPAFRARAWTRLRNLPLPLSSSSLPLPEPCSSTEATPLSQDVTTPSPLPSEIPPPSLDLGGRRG
# PEG-3 [3] = biological target: PEG-3 (UniProt Q6IN02); assay: as above; conditions: CREF/GAPDH counter-screens; HeLa PEG-Prom luciferase reporter, overnight, run 2, dose range 1, at 100 µM (top of the series) unless noted
# [4] = inhibitors of PAF-induced NF-kB signaling, retest, confirmation, cell-based, GFP fluorescence, single concentration (AID 602472; in the data active = inhibition above about 40%;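 note: stimulus PAF is a Pseudomonas aeruginosa filtrate and not platelet activating factor; plate controls were DMSO wells with stimulus for no effect and unstimulated DMSO wells for full effect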); conditions: KKLEB CF airway cells, overnight, at 5 µM, stronger effect = higher value
# [5] = biological target: COP9 signalosome complex subunit 5 (Homo sapiens) (UniProt Q92905); assay: Csn5 deneddylation inhibitors, confirmation, biochemical, fluorescence polarization, single concentration, SCF-Nedd8OG substrate (AID 720654; in the data active = inhibition above about 50%;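 note: 0% = DMSO with enzyme and 100% = no enzyme wells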); conditions: Csn5 deneddylation of SCF-Nedd8OG, 90 min, at 16.6 µM, stronger effect = higher value
# Sequence of COP9 signalosome complex subunit 5 (Homo sapiens) (Q92905 whole entry, looked up, one chain of several): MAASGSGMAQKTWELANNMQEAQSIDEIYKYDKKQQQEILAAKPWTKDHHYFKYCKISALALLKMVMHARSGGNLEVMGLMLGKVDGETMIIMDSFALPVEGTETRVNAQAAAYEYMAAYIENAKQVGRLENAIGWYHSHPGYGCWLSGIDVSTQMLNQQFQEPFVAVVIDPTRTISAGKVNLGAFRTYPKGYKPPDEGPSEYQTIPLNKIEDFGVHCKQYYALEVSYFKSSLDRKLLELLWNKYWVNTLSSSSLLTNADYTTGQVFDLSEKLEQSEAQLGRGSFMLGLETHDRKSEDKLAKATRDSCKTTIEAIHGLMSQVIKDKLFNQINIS
# [6] = biological target: 72 kDa type IV collagenase (Homo sapiens) (UniProt P08253); assay: MMP-2 protease inhibition counter-screen, confirmation, counter-screen for CSN deneddylation inhibitor project, biochemical, fluorescence, single concentration (AID 720655;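 active = corrected plate-normalized z-score of 5 or more, or -5 or less, or inhibition of 15% or more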;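 note: plate controls were DMSO wells with enzyme for no effect and buffer wells lacking MMP-2 for full effect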); conditions: recombinant MMP-2, FRET substrate fluorescence, 60 min; at 16.6 µM
# Sequence of 72 kDa type IV collagenase (Homo sapiens) (P08253 whole entry, looked up): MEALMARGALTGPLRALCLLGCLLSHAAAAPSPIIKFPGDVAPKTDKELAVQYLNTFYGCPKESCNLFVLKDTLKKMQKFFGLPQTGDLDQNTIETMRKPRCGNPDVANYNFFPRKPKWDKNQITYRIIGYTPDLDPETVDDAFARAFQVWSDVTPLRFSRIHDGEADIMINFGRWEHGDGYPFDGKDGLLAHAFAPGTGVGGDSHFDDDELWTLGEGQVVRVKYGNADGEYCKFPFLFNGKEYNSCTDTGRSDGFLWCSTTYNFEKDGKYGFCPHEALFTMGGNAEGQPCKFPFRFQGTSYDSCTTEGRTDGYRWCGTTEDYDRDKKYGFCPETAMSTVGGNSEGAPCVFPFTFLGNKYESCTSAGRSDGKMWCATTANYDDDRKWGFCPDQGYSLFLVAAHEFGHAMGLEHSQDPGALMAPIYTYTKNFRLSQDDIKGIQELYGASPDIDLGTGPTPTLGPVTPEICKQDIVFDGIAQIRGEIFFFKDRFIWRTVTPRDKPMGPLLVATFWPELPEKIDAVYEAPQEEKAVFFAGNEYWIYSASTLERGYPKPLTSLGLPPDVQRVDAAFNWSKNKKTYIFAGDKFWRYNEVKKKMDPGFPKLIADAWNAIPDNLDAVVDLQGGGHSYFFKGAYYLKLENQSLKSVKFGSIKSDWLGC
# Prothrombin (Bos taurus) = Prothrombin (Bos taurus) (UniProt P00735); assay: bovine thrombin inhibition counter-screen, confirmation, counter-screen for CSN deneddylation inhibitor project, biochemical, fluorescence polarization, single concentration (AID 720656;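 active = inhibition at or above a set limit, with a fluorescence interference ratio between 0.5 and a set maximum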); conditions: bovine thrombin cleavage of Ub4-pepOG, at 16.6 µM, stronger effect = higher value
# Sequence of Prothrombin (Bos taurus) (P00735 whole entry, looked up): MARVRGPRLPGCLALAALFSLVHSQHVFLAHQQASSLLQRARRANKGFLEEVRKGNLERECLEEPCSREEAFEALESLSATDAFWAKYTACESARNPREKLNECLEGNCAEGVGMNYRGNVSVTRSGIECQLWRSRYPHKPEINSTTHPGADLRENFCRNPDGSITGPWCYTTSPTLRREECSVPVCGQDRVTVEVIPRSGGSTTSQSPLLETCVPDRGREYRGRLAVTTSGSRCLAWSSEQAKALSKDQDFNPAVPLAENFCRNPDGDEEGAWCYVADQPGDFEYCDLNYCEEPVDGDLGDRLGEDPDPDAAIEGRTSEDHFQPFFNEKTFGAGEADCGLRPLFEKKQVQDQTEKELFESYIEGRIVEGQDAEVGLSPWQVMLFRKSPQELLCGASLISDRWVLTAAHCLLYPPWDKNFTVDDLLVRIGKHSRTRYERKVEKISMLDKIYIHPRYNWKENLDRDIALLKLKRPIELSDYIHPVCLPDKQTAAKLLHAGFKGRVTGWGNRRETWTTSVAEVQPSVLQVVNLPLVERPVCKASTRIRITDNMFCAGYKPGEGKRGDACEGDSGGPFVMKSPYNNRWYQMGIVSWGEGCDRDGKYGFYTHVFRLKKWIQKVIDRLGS
# Rat fibroblasts (CREF) [7] = assay: Peg3 promoter luciferase inhibitors, potency, dose response, cell-based, HeLa, CREF/GAPDH counter-screen panel (AID 624167); conditions: CREF/GAPDH counter-screens; run 1, dose range 1, at 100 µM (top of the series)
# Rat fibroblasts (CREF) [8] = assay: as above; conditions: CREF/GAPDH counter-screens; run 2, dose range 1, at 100 µM (top of the series)
# [9] = inhibitors of PAF-induced NFkB signaling in CF airway cells, dose response, cell-based, uHTS hits, panel, cytotoxicity readout (AID 624344); conditions: CF bronchial epithelial cells, PAF-induced NFkB reporter inhibition, with PAF, run 1; at 79 µM (top of the series) unless noted
# [10] = as above; conditions: CF bronchial epithelial cells, PAF-induced NFkB reporter inhibition, with PAF, run 2; at 79 µM (top of the series) unless noted
# [11] = biological target: Tumor necrosis factor receptor superfamily member 10B (Homo sapiens) (UniProt O14763); assay: caspase-8 TRAIL sensitization, hit retest, confirmation, cell-based, NB7+caspase-8, with/without TRAIL, luminescence panel (AID 651596; in the data active = activity above about 50%); conditions: NB7 neuroblastoma + caspase-8, TRAIL sensitization, luminescence viability, with TRAIL, mean of runs, at 10 µM, stronger effect = higher value
# Sequence of Tumor necrosis factor receptor superfamily member 10B (Homo sapiens) (O14763 whole entry, looked up): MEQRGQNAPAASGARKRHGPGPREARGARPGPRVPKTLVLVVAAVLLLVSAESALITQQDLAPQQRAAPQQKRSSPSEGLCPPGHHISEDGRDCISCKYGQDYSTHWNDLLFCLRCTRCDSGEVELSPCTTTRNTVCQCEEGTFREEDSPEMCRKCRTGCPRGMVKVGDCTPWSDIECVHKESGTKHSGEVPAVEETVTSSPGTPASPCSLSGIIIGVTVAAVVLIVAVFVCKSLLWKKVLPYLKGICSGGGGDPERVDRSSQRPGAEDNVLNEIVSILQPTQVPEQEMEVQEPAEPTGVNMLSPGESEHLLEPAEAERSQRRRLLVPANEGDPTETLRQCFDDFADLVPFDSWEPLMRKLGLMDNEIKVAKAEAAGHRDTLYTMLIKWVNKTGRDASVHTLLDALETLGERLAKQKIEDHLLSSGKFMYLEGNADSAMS
# [12] = as above; conditions: NB7 neuroblastoma + caspase-8, without TRAIL, luminescence viability, without TRAIL, mean of runs, at 10 µM
# [13] = biological target: Tumor necrosis factor receptor superfamily member 10B (Homo sapiens) (UniProt O14763); assay: TRAIL sensitizers in caspase-8 expressing neuroblastoma cells, dose response, NB7 cells plus caspase-8, luminescence, panel (AID 652002); conditions: NB7 neuroblastoma +caspase-8, TRAIL sensitization, luminescence viability, NB7+Caspase-8, with TRAIL, run 1; at 12.5 µM (top of the series)
# [14] = biological target: Tumor necrosis factor receptor superfamily member 10B (Homo sapiens) (UniProt O14763); assay: as above; conditions: NB7 neuroblastoma +caspase-8, TRAIL sensitization, luminescence viability, NB7+Caspase-8, with TRAIL, run 2; at 12.5 µM (top of the series)
# [15] = as above; conditions: NB7 neuroblastoma +caspase-8, no TRAIL, compound-alone cytotoxicity counter-screen, luminescence viability, NB7+Caspase-8, run 1; at 12.5 µM (top of the series) unless noted
# [16] = as above; conditions: NB7 neuroblastoma +caspase-8, no TRAIL, compound-alone cytotoxicity counter-screen, luminescence viability, NB7+Caspase-8, run 2; at 12.5 µM (top of the series) unless noted
smiles,measurement,setting,value
Cc1ccc(C(NC(=O)C2CCN(CCOc3ccc(Cl)cc3Cl)CC2)c2ccccn2)cc1 (stereo not drawn),inhibition,[1],36.9% (inactive)
CCN1CCN(c2nc(Nc3cc(OC)ccc3OC)nc(Nc3cc(OC)ccc3OC)n2)CC1,inhibition,[1],70% (active)
same,inhibition,PEG-3 [2],47.9%
same,inhibition,PEG-3 [3],53.1%
CCCCNc1c(-c2cccc(Sc3ccc(OC)cc3)c2)nc2ccccn12,inhibition,[1],95.6% (active)
same,inhibition,PEG-3 [2],94.7%
same,inhibition,PEG-3 [3],81.9%
CC1(C)O[C@@H]2CC3C4C[C@H](F)C5=CC(=O)C=CC5(C)C4C(O)CC3(C)[C@]2(C(=O)CO)O1 (stereo partly drawn),inhibition,[4],27.4% (inactive)
COc1ccc2c(c1)c(=Cc1ccc(N(C)C)cc1)c1cc(-c3ccccc3)[n+](C)n12,inhibition,[1],97.8% (active)
same,inhibition,[5],65% (active)
same,inhibition,[6],81.7% (active)
same,inhibition,Prothrombin (Bos taurus),67.8% (active)
same,inhibition,PEG-3 [2],102%
same,inhibition,PEG-3 [3],102%
same,inhibition,Rat fibroblasts (CREF) [7],99.5%
same,inhibition,Rat fibroblasts (CREF) [8],100%
CC(C)CN(C(=O)COC(=O)c1ccc2ccccc2c1)c1c(N)n(Cc2ccccc2)c(=O)[nH]c1=O,inhibition,[1],34.1% (inactive)
O=c1[nH]c(=S)[nH]c(O)c1/C=C1\C=Nc2ccccc21,inhibition,[1],47.7% (active)
same,inhibition,PEG-3 [2],73%
same,inhibition,PEG-3 [3],"100% [run 2, dose range 1, at 50 µM]"
COc1ccc2[nH]c(=O)c(CN(Cc3cccnc3)S(=O)(=O)c3ccccc3F)cc2c1,inhibition,[1],56.7% (active)
same,inhibition,[4],86.3% (active)
same,inhibition,[9],109%
same,inhibition,[10],103%
Oc1ccc2ccccc2c1N=Nc1nccs1,inhibition,[1],82.7% (active)
Cc1c(C(=O)Nc2cccc(Cl)c2)cn2c(nc3ccccc32)c1C#N,inhibition,[1],10.5% (inactive)
COc1ccc2sc(-c3ccc(S(C)(=O)=O)cc3)c(C#Cc3cncn3C)c2c1,inhibition,[1],51.8% (active)
same,inhibition,PEG-3 [2],-25.4%
same,inhibition,PEG-3 [3],"60.8% [run 2, dose range 1, at 50 µM]"
same,activity,[11],66.7%
same,activity,[12],34.3%
same,"activity, % sensitization",[13],13.3%
same,"activity, % sensitization",[14],10.2%
same,"activity, % sensitization",[15],-20.9%
same,"activity, % sensitization",[16],-2.18%
Cc1nnc(SCC(=O)N2c3ccccc3C(C)(c3ccc(Cl)cc3)CC2(C)C)s1 (stereo not drawn),inhibition,[1],38.4% (inactive)
CCOC(=O)C(C(=O)c1ccccc1)C(c1ccccc1)c1nccc2ccccc12 (stereo not drawn),inhibition,[4],14.4% (inactive)
O=C(Nc1ccc(Cl)cc1)Nc1nnc(/C=C/c2ccccc2)s1,inhibition,[4],50.8% (active)
Cc1ccc(-c2nc3ccccc3[nH]2)cc1NC(=O)c1sc2ccccc2c1Cl,inhibition,[1],-5.64% (inactive)
O=C(Nc1cccc(-c2cccc(Cl)c2)c1)C1CCN(C2CCC2)CC1,inhibition,[1],92.8% (active)
same,inhibition,PEG-3 [2],98%
same,inhibition,PEG-3 [3],98.9%
CCOc1ccc2nc(N(CCCN(C)C)C(=O)c3ccc(C(=O)c4ccccc4)cc3)sc2c1,inhibition,[1],97.7% (active)
same,inhibition,PEG-3 [2],102%
same,inhibition,PEG-3 [3],101%
same,activity,[11],87.4%
same,activity,[12],98.2%
Cc1c(C)c2ccc(OCC(=O)N3CCN(c4cccc(Cl)c4)CC3)cc2oc1=O,inhibition,[4],10.3% (inactive)
CSc1nc(N)c(C#N)c(-c2ccccc2Cl)c1C#N,inhibition,[1],70.6% (active)
Cc1nc(SCC(=O)Nc2cc(C)on2)c2c(C)c(C)sc2n1,inhibition,[1],33.6% (inactive)
COc1ccc(NC(=S)SC)cc1OC,inhibition,[4],39.3% (inactive)
COc1ccc(OC)c(Cc2cnc3nc(N)nc(N)c3c2C)c1,inhibition,[1],66.8% (active)
same,inhibition,PEG-3 [2],88.7%
same,inhibition,PEG-3 [3],86.7%
CN(Cc1ccccc1F)C(=O)C(Cc1ccccc1)NC(=O)c1ccccc1 (stereo not drawn),inhibition,[1],48.7% (active)
same,inhibition,PEG-3 [2],98.9%
same,inhibition,PEG-3 [3],95.1%
O=C(Nc1ccc2oc(-c3ccc4ccccc4c3)nc2c1)c1cccs1,inhibition,[4],38.7% (inactive)

# From PubChem BioAssay
